# What was measured:
# Experiment in all cases: DAPPL (digital affinity profiling via proximity ligation, sequencing); 10 mM Tris-HCl pH 7.5, 50 mM NaCl, 1 mM DTT, 4% glycerol, room temperature, 30 min; GST-TFs on glutathione beads, 16-mer random dsDNA library, 0.1% formaldehyde crosslink after washing; high values mean tight binding
# FLI1 = biological target: T1, FLI1 (Homo sapiens, UniProt Q01543 1-452); conditions: protein: recombinant; tags: N-terminal GST; dsDNA, one strand shown
# T1 sequence: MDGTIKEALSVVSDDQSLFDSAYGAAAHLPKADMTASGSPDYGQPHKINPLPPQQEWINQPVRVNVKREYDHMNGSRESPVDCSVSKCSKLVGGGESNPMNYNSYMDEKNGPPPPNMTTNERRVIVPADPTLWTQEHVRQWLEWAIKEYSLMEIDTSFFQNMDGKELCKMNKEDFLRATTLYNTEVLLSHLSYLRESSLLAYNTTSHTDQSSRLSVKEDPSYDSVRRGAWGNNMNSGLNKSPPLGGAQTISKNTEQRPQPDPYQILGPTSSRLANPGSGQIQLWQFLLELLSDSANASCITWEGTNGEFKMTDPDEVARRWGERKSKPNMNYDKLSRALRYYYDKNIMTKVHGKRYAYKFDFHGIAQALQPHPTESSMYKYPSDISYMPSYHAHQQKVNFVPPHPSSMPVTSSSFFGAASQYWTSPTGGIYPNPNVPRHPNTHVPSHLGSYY
# In short: (§1)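 Human transcription factors carrying a GST fusion were produced in yeast, bound to glutathione beads, tagged with DNA barcodes and pooled together with a tag-only sample. Each pool was held with 200 nmole of a random double-stranded 16-mer DNA library in Tris/NaCl/DTT/glycerol buffer for 30 min at room temperature, then washed, crosslinked in 0.1% formaldehyde, proximity-ligated with BsaI/T4 ligase (1 h, 37 °C), PCR-amplified and sequenced on an Illumina NextSeq500. Binding signal is the read frequency of each hexamer for a given factor divided by its frequency in the tag-only sample.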
# ELK1 = biological target: T2, ELK1 (Homo sapiens, UniProt P19419 1-428); conditions: protein: recombinant; tags: N-terminal GST; dsDNA, one strand shown
# T2 sequence: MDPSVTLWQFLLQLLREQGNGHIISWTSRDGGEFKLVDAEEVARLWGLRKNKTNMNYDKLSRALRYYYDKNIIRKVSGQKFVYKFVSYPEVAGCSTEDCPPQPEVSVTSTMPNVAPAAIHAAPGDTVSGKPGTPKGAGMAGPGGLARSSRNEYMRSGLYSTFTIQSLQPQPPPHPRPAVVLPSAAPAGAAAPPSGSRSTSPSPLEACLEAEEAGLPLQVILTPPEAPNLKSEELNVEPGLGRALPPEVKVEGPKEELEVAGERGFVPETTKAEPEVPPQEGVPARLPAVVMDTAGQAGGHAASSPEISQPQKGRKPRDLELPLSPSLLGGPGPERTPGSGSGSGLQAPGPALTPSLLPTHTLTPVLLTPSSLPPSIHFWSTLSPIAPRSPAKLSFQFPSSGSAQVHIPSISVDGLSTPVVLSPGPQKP
# In short: as §1
# GABPA = biological target: T3, GABPA (Homo sapiens, UniProt Q06546 1-454); conditions: protein: recombinant; tags: N-terminal GST; dsDNA, one strand shown
# T3 sequence: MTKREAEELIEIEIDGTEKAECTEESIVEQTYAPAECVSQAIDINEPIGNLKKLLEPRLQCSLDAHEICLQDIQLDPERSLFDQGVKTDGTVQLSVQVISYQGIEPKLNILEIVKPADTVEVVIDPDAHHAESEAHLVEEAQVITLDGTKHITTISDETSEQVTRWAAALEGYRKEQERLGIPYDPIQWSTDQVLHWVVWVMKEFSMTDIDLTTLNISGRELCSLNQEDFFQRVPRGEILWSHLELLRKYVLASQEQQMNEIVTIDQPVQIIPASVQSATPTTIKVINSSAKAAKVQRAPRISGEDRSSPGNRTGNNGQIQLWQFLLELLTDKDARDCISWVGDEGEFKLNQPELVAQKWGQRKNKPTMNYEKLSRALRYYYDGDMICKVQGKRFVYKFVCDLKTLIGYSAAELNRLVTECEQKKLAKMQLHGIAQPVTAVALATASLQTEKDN
# In short: as §1
# ERG = biological target: T4, ERG (Homo sapiens, UniProt P11308 1-479); conditions: protein: recombinant; tags: N-terminal GST; dsDNA, one strand shown
# T4 sequence: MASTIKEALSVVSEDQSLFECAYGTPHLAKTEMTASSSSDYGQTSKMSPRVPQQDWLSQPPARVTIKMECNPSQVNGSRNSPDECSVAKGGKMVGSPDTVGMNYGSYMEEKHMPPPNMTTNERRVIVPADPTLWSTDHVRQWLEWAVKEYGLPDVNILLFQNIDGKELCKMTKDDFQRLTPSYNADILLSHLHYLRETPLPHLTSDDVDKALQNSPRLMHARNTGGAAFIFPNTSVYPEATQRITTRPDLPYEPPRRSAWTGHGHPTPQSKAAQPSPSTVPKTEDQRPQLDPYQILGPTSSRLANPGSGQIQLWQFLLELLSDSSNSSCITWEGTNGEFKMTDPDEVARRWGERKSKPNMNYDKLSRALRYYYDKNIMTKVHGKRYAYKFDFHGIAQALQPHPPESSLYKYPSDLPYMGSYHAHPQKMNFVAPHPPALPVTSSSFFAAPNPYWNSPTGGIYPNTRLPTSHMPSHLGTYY
# In short: as §1
# ELF1 = ELF1 (Homo sapiens, UniProt P32519 1-619); conditions: protein: recombinant; tags: N-terminal GST; dsDNA, one strand shown
# In short: as §1
# EHF = biological target: T5, EHF (Homo sapiens, UniProt Q9NZC4 1-300); conditions: protein: recombinant; tags: N-terminal GST; dsDNA, one strand shown
# T5 sequence: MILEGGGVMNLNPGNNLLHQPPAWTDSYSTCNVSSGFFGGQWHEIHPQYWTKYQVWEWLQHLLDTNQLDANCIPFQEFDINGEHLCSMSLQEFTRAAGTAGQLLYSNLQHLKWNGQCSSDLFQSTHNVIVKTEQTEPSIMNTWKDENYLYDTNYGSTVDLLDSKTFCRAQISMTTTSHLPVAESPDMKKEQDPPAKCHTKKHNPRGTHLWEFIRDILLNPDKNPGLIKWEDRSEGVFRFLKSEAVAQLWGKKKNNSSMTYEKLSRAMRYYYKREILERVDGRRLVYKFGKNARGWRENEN
# In short: as §1
# SPI1 = SPI1 (Homo sapiens, UniProt P17947 1-270); conditions: protein: recombinant; tags: N-terminal GST; dsDNA, one strand shown
# In short: as §1
# SPIB = SPIB (Homo sapiens, UniProt Q01892 1-262); conditions: protein: recombinant; tags: N-terminal GST; dsDNA, one strand shown
# In short: as §1
# ELK3 = biological target: T6, ELK3 (Homo sapiens, UniProt P41970 1-407); conditions: protein: recombinant; tags: N-terminal GST; dsDNA, one strand shown
# T6 sequence: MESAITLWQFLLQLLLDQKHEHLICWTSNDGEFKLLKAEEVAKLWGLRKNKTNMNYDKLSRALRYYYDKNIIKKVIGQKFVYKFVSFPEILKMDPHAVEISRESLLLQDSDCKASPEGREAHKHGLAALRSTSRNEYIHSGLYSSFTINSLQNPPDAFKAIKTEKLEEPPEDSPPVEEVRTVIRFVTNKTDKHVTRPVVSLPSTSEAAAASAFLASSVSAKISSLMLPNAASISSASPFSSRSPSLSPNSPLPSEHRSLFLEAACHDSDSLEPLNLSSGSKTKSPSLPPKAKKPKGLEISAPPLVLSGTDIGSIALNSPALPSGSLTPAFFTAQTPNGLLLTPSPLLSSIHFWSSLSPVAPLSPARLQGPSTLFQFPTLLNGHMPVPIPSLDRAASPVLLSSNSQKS
# In short: as §1
# FEV = biological target: T7, FEV (Homo sapiens, UniProt Q99581 1-238); conditions: protein: recombinant; tags: N-terminal GST; dsDNA, one strand shown
# T7 sequence: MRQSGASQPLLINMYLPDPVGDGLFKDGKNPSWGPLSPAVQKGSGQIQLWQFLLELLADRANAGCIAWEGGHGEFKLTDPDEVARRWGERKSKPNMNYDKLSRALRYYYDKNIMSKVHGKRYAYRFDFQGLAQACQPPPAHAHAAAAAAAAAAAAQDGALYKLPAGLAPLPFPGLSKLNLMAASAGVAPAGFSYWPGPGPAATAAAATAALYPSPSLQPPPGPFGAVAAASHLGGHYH
# In short: as §1
# ETV5 = ETV5 (Homo sapiens, UniProt P41161 1-510); conditions: protein: recombinant; tags: N-terminal GST; dsDNA, one strand shown
# In short: as §1
# HSF1 = HSF1 (Homo sapiens, UniProt Q00613 1-529); conditions: protein: recombinant; tags: N-terminal GST; chain copies: 3; dsDNA, one strand shown
# In short: as §1
# SPIC = biological target: T8, SPIC (Homo sapiens, UniProt Q8N5J4 1-248); conditions: protein: recombinant; tags: N-terminal GST; dsDNA, one strand shown
# T8 sequence: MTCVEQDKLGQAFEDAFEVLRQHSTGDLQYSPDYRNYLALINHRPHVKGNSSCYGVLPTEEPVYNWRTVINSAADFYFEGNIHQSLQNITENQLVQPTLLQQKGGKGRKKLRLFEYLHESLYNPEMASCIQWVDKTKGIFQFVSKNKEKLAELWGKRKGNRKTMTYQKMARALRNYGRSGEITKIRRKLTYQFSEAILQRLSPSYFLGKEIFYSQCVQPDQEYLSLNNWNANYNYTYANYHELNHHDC
# In short: as §1
# ELF4 = ELF4 (Homo sapiens, UniProt Q99607 1-663); conditions: protein: recombinant; tags: N-terminal GST; dsDNA, one strand shown
# In short: as §1
# ELK4 = biological target: T9, ELK4 (Homo sapiens, UniProt P28324-2 1-405); conditions: protein: recombinant; tags: N-terminal GST; dsDNA, one strand shown
# T9 sequence: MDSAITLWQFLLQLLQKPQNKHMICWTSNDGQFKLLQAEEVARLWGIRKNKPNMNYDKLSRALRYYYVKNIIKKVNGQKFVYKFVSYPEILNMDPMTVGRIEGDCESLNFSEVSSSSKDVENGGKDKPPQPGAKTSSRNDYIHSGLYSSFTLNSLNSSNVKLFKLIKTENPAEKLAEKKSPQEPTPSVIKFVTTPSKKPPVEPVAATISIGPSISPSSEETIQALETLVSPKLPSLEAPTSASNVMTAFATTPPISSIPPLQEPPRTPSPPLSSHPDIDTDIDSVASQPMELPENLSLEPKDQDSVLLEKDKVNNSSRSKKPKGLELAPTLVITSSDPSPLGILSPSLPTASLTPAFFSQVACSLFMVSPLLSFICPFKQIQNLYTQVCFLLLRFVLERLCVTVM
# In short: as §1
# ETV2 = biological target: T10, ETV2 (Homo sapiens, UniProt O00321 1-342); conditions: protein: recombinant; tags: N-terminal GST; dsDNA, one strand shown
# T10 sequence: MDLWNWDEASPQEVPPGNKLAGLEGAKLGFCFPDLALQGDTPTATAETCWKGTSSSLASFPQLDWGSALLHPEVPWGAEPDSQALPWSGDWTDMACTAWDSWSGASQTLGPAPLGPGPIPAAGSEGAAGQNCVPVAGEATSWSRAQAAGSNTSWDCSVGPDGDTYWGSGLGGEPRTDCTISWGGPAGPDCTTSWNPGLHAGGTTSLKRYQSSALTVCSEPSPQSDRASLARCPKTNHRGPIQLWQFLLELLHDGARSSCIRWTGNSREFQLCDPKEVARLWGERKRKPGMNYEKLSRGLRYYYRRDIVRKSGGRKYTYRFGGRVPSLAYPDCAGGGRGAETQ
# In short: as §1
# ELF3 = biological target: T11, ELF3 (Homo sapiens, UniProt P78545 1-371); conditions: protein: recombinant; tags: N-terminal GST; dsDNA, one strand shown
# T11 sequence: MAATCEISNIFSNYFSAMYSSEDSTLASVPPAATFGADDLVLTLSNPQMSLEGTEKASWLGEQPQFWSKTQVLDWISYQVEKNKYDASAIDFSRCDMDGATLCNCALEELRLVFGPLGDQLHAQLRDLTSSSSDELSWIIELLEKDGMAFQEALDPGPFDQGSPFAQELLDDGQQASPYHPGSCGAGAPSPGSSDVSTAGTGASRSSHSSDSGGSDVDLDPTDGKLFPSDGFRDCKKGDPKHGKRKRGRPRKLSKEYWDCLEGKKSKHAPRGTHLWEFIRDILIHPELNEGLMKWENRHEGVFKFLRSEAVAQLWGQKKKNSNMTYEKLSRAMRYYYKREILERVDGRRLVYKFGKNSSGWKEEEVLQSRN
# In short: as §1
# ETV1 = ETV1 (Homo sapiens, UniProt P50549 1-477); conditions: protein: recombinant; tags: N-terminal GST; dsDNA, one strand shown
# In short: as §1
# Chain of ETV5 (P41161 whole entry): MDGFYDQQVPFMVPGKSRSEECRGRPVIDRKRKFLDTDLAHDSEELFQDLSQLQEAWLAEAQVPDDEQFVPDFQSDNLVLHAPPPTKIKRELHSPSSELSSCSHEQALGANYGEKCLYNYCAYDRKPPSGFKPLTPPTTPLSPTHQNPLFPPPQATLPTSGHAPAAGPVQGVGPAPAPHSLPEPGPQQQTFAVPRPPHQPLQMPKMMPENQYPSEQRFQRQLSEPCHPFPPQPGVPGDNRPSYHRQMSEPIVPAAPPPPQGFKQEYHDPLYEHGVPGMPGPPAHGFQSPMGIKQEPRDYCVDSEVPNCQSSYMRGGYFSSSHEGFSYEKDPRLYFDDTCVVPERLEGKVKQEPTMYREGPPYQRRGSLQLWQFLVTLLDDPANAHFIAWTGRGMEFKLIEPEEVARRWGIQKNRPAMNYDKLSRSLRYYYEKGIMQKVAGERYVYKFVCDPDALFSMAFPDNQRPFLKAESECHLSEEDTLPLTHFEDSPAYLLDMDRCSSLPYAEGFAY
# Chain of ELF4 (Q99607 whole entry): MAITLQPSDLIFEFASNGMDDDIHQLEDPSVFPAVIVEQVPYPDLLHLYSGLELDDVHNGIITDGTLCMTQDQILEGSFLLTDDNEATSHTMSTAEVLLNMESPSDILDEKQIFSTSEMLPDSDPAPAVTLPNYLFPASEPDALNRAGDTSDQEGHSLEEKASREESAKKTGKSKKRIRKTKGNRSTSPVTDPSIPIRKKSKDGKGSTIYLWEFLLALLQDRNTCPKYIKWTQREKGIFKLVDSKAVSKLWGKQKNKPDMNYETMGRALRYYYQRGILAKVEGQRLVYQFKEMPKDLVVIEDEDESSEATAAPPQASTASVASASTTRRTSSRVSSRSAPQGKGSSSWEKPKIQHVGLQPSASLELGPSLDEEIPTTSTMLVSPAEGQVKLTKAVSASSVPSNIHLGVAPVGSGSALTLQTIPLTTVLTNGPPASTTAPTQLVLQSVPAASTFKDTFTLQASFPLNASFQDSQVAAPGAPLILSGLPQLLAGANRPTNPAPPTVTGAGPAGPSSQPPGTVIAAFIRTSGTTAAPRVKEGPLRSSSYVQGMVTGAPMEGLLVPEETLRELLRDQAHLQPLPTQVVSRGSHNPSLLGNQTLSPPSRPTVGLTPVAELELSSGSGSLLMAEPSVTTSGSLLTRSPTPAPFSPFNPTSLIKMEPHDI
# Chain of SPIB (Q01892 whole entry): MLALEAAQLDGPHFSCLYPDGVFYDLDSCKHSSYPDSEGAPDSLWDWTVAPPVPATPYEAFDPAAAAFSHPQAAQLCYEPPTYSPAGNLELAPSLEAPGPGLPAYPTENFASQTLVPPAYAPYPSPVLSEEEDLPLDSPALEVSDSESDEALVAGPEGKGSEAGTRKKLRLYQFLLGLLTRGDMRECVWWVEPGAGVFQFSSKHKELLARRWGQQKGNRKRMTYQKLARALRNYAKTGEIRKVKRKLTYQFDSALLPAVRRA
# Chain of HSF1 (Q00613 whole entry): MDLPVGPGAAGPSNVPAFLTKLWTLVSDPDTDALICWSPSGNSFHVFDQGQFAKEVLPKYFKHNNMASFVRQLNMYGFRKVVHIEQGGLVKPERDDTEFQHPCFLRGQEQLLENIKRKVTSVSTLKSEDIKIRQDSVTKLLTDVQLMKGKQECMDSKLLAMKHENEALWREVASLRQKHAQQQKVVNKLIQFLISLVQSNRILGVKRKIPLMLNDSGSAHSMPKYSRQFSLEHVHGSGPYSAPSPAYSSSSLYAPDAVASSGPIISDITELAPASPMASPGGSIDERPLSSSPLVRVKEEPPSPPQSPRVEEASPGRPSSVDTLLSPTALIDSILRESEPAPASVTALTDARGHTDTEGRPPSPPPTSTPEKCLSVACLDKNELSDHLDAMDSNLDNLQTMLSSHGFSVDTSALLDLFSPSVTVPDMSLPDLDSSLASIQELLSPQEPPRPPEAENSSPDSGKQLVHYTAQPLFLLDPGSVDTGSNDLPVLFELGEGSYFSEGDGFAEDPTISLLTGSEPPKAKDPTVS
# Chain of ETV1 (P50549 whole entry): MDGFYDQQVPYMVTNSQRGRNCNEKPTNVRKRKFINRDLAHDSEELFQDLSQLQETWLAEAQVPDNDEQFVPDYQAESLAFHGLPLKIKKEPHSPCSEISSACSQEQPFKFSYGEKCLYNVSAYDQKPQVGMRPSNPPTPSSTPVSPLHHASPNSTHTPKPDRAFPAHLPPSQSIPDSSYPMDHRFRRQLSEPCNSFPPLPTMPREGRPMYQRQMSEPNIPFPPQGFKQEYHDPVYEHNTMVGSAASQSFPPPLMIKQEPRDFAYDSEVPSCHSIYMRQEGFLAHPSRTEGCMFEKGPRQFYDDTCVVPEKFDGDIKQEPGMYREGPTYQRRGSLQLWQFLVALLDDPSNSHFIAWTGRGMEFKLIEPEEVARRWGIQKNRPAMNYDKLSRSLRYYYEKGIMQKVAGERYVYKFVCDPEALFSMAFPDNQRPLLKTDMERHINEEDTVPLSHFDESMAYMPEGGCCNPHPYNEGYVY
# Chain of ELF1 (P32519 whole entry): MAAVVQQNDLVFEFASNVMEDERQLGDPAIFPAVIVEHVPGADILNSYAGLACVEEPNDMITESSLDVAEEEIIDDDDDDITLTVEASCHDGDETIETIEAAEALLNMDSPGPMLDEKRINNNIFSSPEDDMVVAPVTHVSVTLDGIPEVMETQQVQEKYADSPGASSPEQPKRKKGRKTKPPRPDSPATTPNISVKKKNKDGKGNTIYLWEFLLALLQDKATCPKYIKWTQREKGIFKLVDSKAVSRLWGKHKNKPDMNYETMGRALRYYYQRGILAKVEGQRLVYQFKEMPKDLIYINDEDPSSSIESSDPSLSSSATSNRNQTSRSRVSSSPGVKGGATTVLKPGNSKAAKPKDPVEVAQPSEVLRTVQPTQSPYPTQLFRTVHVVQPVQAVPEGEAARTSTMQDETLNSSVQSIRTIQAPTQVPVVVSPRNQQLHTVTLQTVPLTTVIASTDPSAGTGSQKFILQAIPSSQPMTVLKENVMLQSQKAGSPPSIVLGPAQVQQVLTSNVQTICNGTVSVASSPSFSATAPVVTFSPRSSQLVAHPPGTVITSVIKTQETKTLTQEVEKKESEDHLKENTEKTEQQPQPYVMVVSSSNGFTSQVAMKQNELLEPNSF
sequence,measurement,setting,value
TGCCGC,binding signal,FLI1,"1.33 fold enrichment (6-mer frequency, TF over GST control)"
same,binding signal,ELK1,"1.3 fold enrichment (6-mer frequency, TF over GST control)"
same,binding signal,GABPA,"1.33 fold enrichment (6-mer frequency, TF over GST control)"
same,binding signal,ERG,"1.24 fold enrichment (6-mer frequency, TF over GST control)"
same,binding signal,ELF1,"1.28 fold enrichment (6-mer frequency, TF over GST control)"
same,binding signal,EHF,"1.28 fold enrichment (6-mer frequency, TF over GST control)"
same,binding signal,SPI1,"1.37 fold enrichment (6-mer frequency, TF over GST control)"
same,binding signal,SPIB,"1.36 fold enrichment (6-mer frequency, TF over GST control)"
same,binding signal,ELK3,"1.26 fold enrichment (6-mer frequency, TF over GST control)"
same,binding signal,FEV,"1.27 fold enrichment (6-mer frequency, TF over GST control)"
same,binding signal,ETV5,"1.23 fold enrichment (6-mer frequency, TF over GST control)"
same,binding signal,HSF1,"1.03 fold enrichment (6-mer frequency, TF over GST control)"
same,binding signal,SPIC,"1.15 fold enrichment (6-mer frequency, TF over GST control)"
same,binding signal,ELF4,"1.35 fold enrichment (6-mer frequency, TF over GST control)"
same,binding signal,ELK4,"1.23 fold enrichment (6-mer frequency, TF over GST control)"
same,binding signal,ETV2,"1.06 fold enrichment (6-mer frequency, TF over GST control)"
same,binding signal,ELF3,"1.07 fold enrichment (6-mer frequency, TF over GST control)"
same,binding signal,ETV1,"1.3 fold enrichment (6-mer frequency, TF over GST control)"
